This note sets out measurements from PubChem BioAssay (Tox21).

Results filed as inconclusive are left out. Entries that show only a call come without a potency. Where a structure was tested more than once in an assay, its records may differ in their call. Active and inactive are the calls of the source. Unless noted, calls come from the whole dose curve; as a rule, active = well fitted curve in the direction sought with a large enough effect in the repeat runs; inconclusive = weak or mixed curves; inactive = no such curve, though single readings can be large; an effect the other way counts as inactive or inconclusive.

Sequence of Thyrotropin-releasing hormone receptor (Homo sapiens) (P34981 whole entry, looked up): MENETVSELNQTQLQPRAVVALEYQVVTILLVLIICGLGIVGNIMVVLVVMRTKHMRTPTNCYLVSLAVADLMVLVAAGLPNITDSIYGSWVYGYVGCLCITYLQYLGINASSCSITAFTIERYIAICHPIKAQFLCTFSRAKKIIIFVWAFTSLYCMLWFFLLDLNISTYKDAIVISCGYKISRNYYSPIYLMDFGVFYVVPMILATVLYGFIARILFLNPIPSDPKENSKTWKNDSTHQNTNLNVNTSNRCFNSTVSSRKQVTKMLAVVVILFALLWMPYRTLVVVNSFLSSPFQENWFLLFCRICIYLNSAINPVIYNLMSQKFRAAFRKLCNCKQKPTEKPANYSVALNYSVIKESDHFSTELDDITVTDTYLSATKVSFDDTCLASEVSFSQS

The first assay concerns the target Thyrotropin-releasing hormone receptor (Homo sapiens) (UniProt P34981). The assay is described as follows: qHTS assay to identify small molecule agonists of the thyrotropin-releasing hormone receptor (TRHR) signaling pathway (AID 1346891; calls by dose curve;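 note: HEK293 cells expressing TRHR with calcium dye readout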). The following applies: TRHR-HEK293 calcium fluorescence, agonist mode; series mostly up to 57.6 µM. The procedure, abridged:
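Kinetic fluorescence (3 min, 1 s intervals) reported intracellular calcium after compound transfer onto TRHR-Hek293 cells pre-loaded with dye for 2 h at 37 °C.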
(In qHTS, concentration-response curves come from the screen itself.)
For the molecule `CN(C)CCC(c1ccccc1)c1ccccn1` (centres undefined), the result was inactive.
`O=c1[nH]c(=O)n([C@H]2C[C@H](O)[C@@H](CO)O2)cc1Br`: the result was inactive.
As for `OCCOCCOCCO`, the outcome was inactive.
Still for that read-out and setting: under `CC(=O)OCC(=O)[C@@]12N=C(C)O[C@@H]1C[C@H]1[C@@H]3CCC4=CC(=O)C=C[C@]4(C)[C@H]3[C@@H](O)C[C@@]12C` stands “inactive”.
Same read-out and setting: under `O=C(O)c1ccc2c(c1)C(=O)OC2=O` stands “inactive”; under `OC[C@H]1O[C@@](CO)(O[C@H]2O[C@H](CO)[C@@H](O)[C@H](O)[C@H]2O)[C@@H](O)[C@@H]1O`, “inactive”.
For the molecule `Cc1ccc(N(C)C)cc1`, the result was inactive.
With `O=C(OCCOCCOC(=O)c1ccccc1)c1ccccc1`, the outcome was inactive.
On to `O=C(Oc1ccccc1)c1ccccc1`, for which the outcome was inactive.
For `CC(C)(N)CO`, the outcome was inactive.
Same read-out and setting: under `OCc1cccnc1` stands “inactive”; under `CCCC(C)=O`, “inactive”; under `CCCCC(CC)COC(=O)CCCCC(=O)OCC(CC)CCCC` (centres undefined), “inactive”.
Regarding `CCCCCC/C(C=O)=C\c1ccccc1`, the outcome was inactive.
Still for that read-out and setting: under `Cc1ccc(S(N)(=O)=O)cc1` stands “inactive”; under `FC(F)(F)c1ccc(Cl)c(Cl)c1`, “inactive”.
`C[Si](O[Si](C)(C)C)O[Si](C)(C)C`: the result was inactive.
Same read-out and setting: under `C=C(C)C(=O)Nc1ccc(Cl)c(Cl)c1` stands “inactive”.
`CCCCC(CC)COC(=O)CS` (centres undefined): the outcome was inactive.
Still for that read-out and setting: under `COS(C)(=O)=O` stands “inactive”.
For the molecule `CC(c1cc2ccccc2s1)N(O)C(N)=O` (centres undefined), the result was inactive.
Same read-out and setting: under `Cc1cc(C)c(C)cc1C` stands “inactive”; under `CCCCOC(=O)COc1ccc(Cl)cc1Cl`, “inactive”.
Same read-out and setting: next, `Oc1cccc2ccccc12`: “inactive”; `CC1CCC2CC1C2(C)C` (centres undefined): “inactive”.
Turning to `CCCCCOC(C)=O`, the outcome was inactive.
With `CCCCCC(N)=O`, the outcome was inactive.
With `C=CCOC(=O)c1ccccc1C(=O)OCC=C`, the outcome was inactive.
As for `OCC(CO)(CBr)CBr`, the outcome was inactive.
Same read-out and setting: under `O=c1[nH]c(=O)n([C@H]2CCCO2)cc1F` stands “inactive”; under `CCCCN(CCCC)CCCC`, “inactive”; under `C=CCNC(N)=S`, “inactive”.
Still for that read-out and setting: next, `COc1cc(Cc2cnc(N)nc2N)cc(OC)c1OC`: “inactive”.
Still for that read-out and setting: under `O=C1CCC(N2C(=O)c3ccccc3C2=O)C(=O)N1` (centres undefined) stands “inactive”; under `C=C(C)C(=O)OCCOCCOCCOC(=O)C(=C)C`, “inactive”.
With `CCC(O)OCCCOC` (centres undefined), the result was inactive.
On to `CN(C)CCCN`, for which the outcome was inactive.
On the same count and under the same terms, under `CCc1cccc(C)c1N` stands “inactive”.

Test system in a further assay: not listed separately
Description: Human pregnane X receptor (PXR) small molecule agonists, qHTS cell viability counter screen (AID 1346977). Note: nearly all actives have a fitted effect of over 50% in size. Note: potency is the fitted concentration of half-maximal effect. The conditions noted are these: PXR-Luc HepG2 viability, CellTiter-Fluor, 24 h; series mostly up to 92.4 µM. In short, it runs like this: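 HepG2 cells stably carrying the PXR-Luc reporter are cultured with 5% charcoal-stripped FBS and treated with compounds for 24hr. CellTiter-Fluor is added at 23hr and fluorescence is read after 1hr.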
Regarding `CN(C)CCC(c1ccccc1)c1ccccn1` (centres undefined), the Potency entry was “inactive”.
On the same count and under the same terms, next, `O=c1[nH]c(=O)n([C@H]2C[C@H](O)[C@@H](CO)O2)cc1Br`: “inactive”; `OCCOCCOCCO`: “inactive”; `CC(=O)OCC(=O)[C@@]12N=C(C)O[C@@H]1C[C@H]1[C@@H]3CCC4=CC(=O)C=C[C@]4(C)[C@H]3[C@@H](O)C[C@@]12C`: “inactive”.
Regarding `O=C(O)c1ccc2c(c1)C(=O)OC2=O`, the Potency result is “inactive”.
Take `OC[C@H]1O[C@@](CO)(O[C@H]2O[C@H](CO)[C@@H](O)[C@H](O)[C@H]2O)[C@@H](O)[C@@H]1O`: the Potency entry was “inactive”.
Turning to `Cc1ccc(N(C)C)cc1`, the Potency entry is “inactive”.
Consider `O=C(OCCOCCOC(=O)c1ccccc1)c1ccccc1`, for which the Potency entry is “inactive”.
`O=C(Oc1ccccc1)c1ccccc1`: the Potency entry was “inactive”.
The same measure, in the same setting: next, `CC(C)(N)CO`: “inactive”; `OCc1cccnc1`: “inactive”; `CCCC(C)=O`: “inactive”.
As for `CCCCC(CC)COC(=O)CCCCC(=O)OCC(CC)CCCC` (centres undefined), the Potency result is “inactive”.
On the same count and under the same terms, under `CCCCCC/C(C=O)=C\c1ccccc1` stands “inactive”; under `Cc1ccc(S(N)(=O)=O)cc1`, “inactive”; under `FC(F)(F)c1ccc(Cl)c(Cl)c1`, “inactive”.
With `C[Si](O[Si](C)(C)C)O[Si](C)(C)C`, the Potency entry was “inactive”.
On the same count and under the same terms, under `C=C(C)C(=O)Nc1ccc(Cl)c(Cl)c1` stands “inactive”; under `CCCCC(CC)COC(=O)CS` (centres undefined), “inactive”; under `COS(C)(=O)=O`, “inactive”.
Still for that read-out and setting: next, `CC(c1cc2ccccc2s1)N(O)C(N)=O` (centres undefined): “inactive”; `Cc1cc(C)c(C)cc1C`: “inactive”; `CCCCOC(=O)COc1ccc(Cl)cc1Cl`: “inactive”.
On the same count and under the same terms, under `Oc1cccc2ccccc12` stands “inactive”.
Turning to `CC1CCC2CC1C2(C)C` (centres undefined), the Potency entry is “inactive”.
In the case of `CCCCCOC(C)=O`, the Potency result is “inactive”.
Still for that read-out and setting: next, `CCCCCC(N)=O`: “inactive”; `C=CCOC(=O)c1ccccc1C(=O)OCC=C`: “inactive”.
Still for that read-out and setting: under `OCC(CO)(CBr)CBr` stands “inactive”; under `O=c1[nH]c(=O)n([C@H]2CCCO2)cc1F`, “inactive”; under `CCCCN(CCCC)CCCC`, “inactive”.
Take `C=CCNC(N)=S`: the Potency entry was “inactive”.
`COc1cc(Cc2cnc(N)nc2N)cc(OC)c1OC`: the Potency entry was “inactive”.
Same read-out and setting: under `O=C1CCC(N2C(=O)c3ccccc3C2=O)C(=O)N1` (centres undefined) stands “inactive”.
Consider `C=C(C)C(=O)OCCOCCOCCOC(=O)C(=C)C`, for which the Potency result is “inactive”.
Take `CCC(O)OCCCOC` (centres undefined): the Potency was 22.4 µM (active) and inactive.
Still for that read-out and setting: under `CN(C)CCCN` stands “inactive”; under `CCc1cccc(C)c1N`, “inactive”.

Test system in another assay: not listed separately
The assay is described as follows: Caspase-3/7 induction in HepG2 cells by small molecules, qHTS assay (AID 1346978). Note: nearly all actives have a fitted effect of over 15% in size. The following applies: HepG2 caspase-3/7 activation, Caspase-Glo luminescence, 17 h; series mostly up to 92.4 µM. In short, it runs like this: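 Wild-type HepG2 cells, 2,000/well, settled 5 hr at 37 C and 5% CO2, then compound-treated for 17 hr; caspase-3/7 activity read by luminescent Caspase-Glo 3/7 after 30 min at room temperature.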
In the case of `CN(C)CCC(c1ccccc1)c1ccccn1` (centres undefined), the Potency entry is “inactive”.
On the same count and under the same terms, under `O=c1[nH]c(=O)n([C@H]2C[C@H](O)[C@@H](CO)O2)cc1Br` stands “inactive”.
Take `OCCOCCOCCO`: the Potency entry was “inactive”.
For `CC(=O)OCC(=O)[C@@]12N=C(C)O[C@@H]1C[C@H]1[C@@H]3CCC4=CC(=O)C=C[C@]4(C)[C@H]3[C@@H](O)C[C@@]12C`, the Potency result is “inactive”.
With `O=C(O)c1ccc2c(c1)C(=O)OC2=O`, the Potency result was “inactive”.
`OC[C@H]1O[C@@](CO)(O[C@H]2O[C@H](CO)[C@@H](O)[C@H](O)[C@H]2O)[C@@H](O)[C@@H]1O`: the Potency entry was “inactive”.
On the same count and under the same terms, next, `Cc1ccc(N(C)C)cc1`: “inactive”.
On to `O=C(OCCOCCOC(=O)c1ccccc1)c1ccccc1`, for which the Potency entry was “inactive”.
As to `O=C(Oc1ccccc1)c1ccccc1`, the Potency entry was “inactive”.
On the same count and under the same terms, under `CC(C)(N)CO` stands “inactive”; under `OCc1cccnc1`, “inactive”.
In the case of `CCCC(C)=O`, the Potency entry is “inactive”.
Same read-out and setting: under `CCCCC(CC)COC(=O)CCCCC(=O)OCC(CC)CCCC` (centres undefined) stands “inactive”.
In the case of `CCCCCC/C(C=O)=C\c1ccccc1`, the Potency result is “inactive”.
For `Cc1ccc(S(N)(=O)=O)cc1`, the Potency result is “inactive”.
`FC(F)(F)c1ccc(Cl)c(Cl)c1`: the Potency entry was “inactive”.
With `C[Si](O[Si](C)(C)C)O[Si](C)(C)C`, the Potency result was “inactive”.
Same read-out and setting: next, `C=C(C)C(=O)Nc1ccc(Cl)c(Cl)c1`: “inactive”; `CCCCC(CC)COC(=O)CS` (centres undefined): “inactive”; `COS(C)(=O)=O`: “inactive”.
Same read-out and setting: under `CC(c1cc2ccccc2s1)N(O)C(N)=O` (centres undefined) stands “inactive”.
With `Cc1cc(C)c(C)cc1C`, the Potency result was “inactive”.
On the same count and under the same terms, under `CCCCOC(=O)COc1ccc(Cl)cc1Cl` stands “inactive”.
On the same count and under the same terms, under `Oc1cccc2ccccc12` stands “inactive”; under `CC1CCC2CC1C2(C)C` (centres undefined), “inactive”; under `CCCCCOC(C)=O`, “inactive”.
The same measure, in the same setting: next, `CCCCCC(N)=O`: “inactive”; `C=CCOC(=O)c1ccccc1C(=O)OCC=C`: “inactive”; `OCC(CO)(CBr)CBr`: “inactive”.
Take `O=c1[nH]c(=O)n([C@H]2CCCO2)cc1F`: the Potency result was “inactive”.
Still for that read-out and setting: under `CCCCN(CCCC)CCCC` stands “inactive”; under `C=CCNC(N)=S`, “inactive”; under `COc1cc(Cc2cnc(N)nc2N)cc(OC)c1OC`, “inactive”.
Same read-out and setting: under `O=C1CCC(N2C(=O)c3ccccc3C2=O)C(=O)N1` (centres undefined) stands “inactive”.
On the same count and under the same terms, next, `C=C(C)C(=O)OCCOCCOCCOC(=O)C(=C)C`: “inactive”; `CCC(O)OCCCOC` (centres undefined): “inactive”.
On to `CN(C)CCCN`, for which the Potency result was “inactive”.
Still for that read-out and setting: next, `CCc1cccc(C)c1N`: “inactive”.
